CRFR2-BP antag: CRF-BP/CRF-R2 complex antagonism; HEK293 CRF-R2/CRF-BP, CRF-induced calcium fluorescence; actives 0.59% (n = 350,000); inhibition, % at 11.8 µM; AID 588475;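 active = inhibition of the ligand-induced calcium signal above about 50% at the single tested concentration, limit read from the data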
SKN-1 block: inhibitors of C. elegans SKN-1; C. elegans VP596 Pgst-4::GFP/RFP ratio, acrylamide-induced, 24 h; inhibition, % at 21.8 µM; actives 0.49% (n = 360,000);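 active = interference check ratio from 0.5 to 1.5 plus GFP to RFP signal ratio inhibition reaching or exceeding a fixed threshold, cut at about 30% in these data, passing the limit was not always enough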
iPSC survival up: enhancers of human iPSC single-cell survival. hiPSC single-cell survival, ATPlite luminescence; 100% = ROCK inhibitor wells, 0% = DMSO. survival enhancement, % at 20 µM. actives 0.044% (n = 360,000); in the data active = survival enhancement above about 18%;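 also: cells exposed to compounds for 16 hours before the ATP read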
H9c2 TAG inh: triacylglycerol accumulation inhibition | H9c2 cells, Nile Red lipid (TAG) fluorescence; cells loaded with 200 µM oleic acid | inhibition, % at 12.5 µM | actives 0.66% (n = 230,000) | AID 651582;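 active = pattern-corrected inhibition of lipid staining of at least 50% with the nuclear-stain viability signal not falling by more than 50%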;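 also: 0% = DMSO wells and 100% = triacsin C control wells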
Cardio protect: protects H9c2 cardiomyocytes from peroxide injury | actives 0.63% (n = 360,000) | H2O2 injury protection, ATPLite, 2 h | protection from H2O2 cell death, % at 20 µM;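 active = compounds giving at least 50% protection of heart cells from peroxide-induced death in the single-dose screen, raw or plate-pattern-corrected value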;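 also: 0% = DMSO wells with peroxide and 100% = DMSO wells without peroxide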
CRFBP-R2 agonist: agonists of human CRF-binding protein/CRF-R2 receptor complex; HEK293 CRF-R2/CRF-BP, calcium dye fluorescence (FLIPR); percent of saturating CRF peptide response; activation, % at 13.2 µM; actives 0.46% (n = 350,000); AID 588473;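 active = activation of at least 50%, plus an integration ratio under a set limit after plate pattern correction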;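 also: plate controls were neutral control wells without compound for no effect and CRF at EC100 for full effect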
H9c2 TAG conf: triacylglycerol accumulation inhibition, confirmation. actives 71% (n = 990). inhibition, % at 12.5 µM. H9c2 lipid accumulation, Nile Red fluorescence; cells loaded with 200 µM oleic acid. shares compounds with H9c2 TAG inh;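 active = mean inhibition across replicates of 40% or more; inactive = mean inhibition below 40%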;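 also: plate controls were DMSO only wells for no effect and Triacsin C treated wells for full effect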
Active calls of the source: *; x = no result given. This is a sample that favours compounds with a hit; in the whole collection about 2.5% have one here.

SMILES | CRFR2-BP antag | SKN-1 block | iPSC survival up | H9c2 TAG inh | Cardio protect | CRFBP-R2 agonist | H9c2 TAG conf
O=C(COc1ccc(Cl)cc1Cl)NN=C1c2ccccc2-c2ccccc21 | -6.0 | 2.1 | 1.2 | 50.7* | -2.1 | -0.6 | 20.8
CC(C)C[C@H](CO)N(Cc1ccccc1)S(=O)(=O)N(Cc1ccccc1)[C@@H](CO)CC(C)C | -3.3 | -0.1 | 2.6 | 55.6* | -3.1 | 4.0 | 45.9*
CCOC(=O)/C(=N/Nc1ccccc1)c1csc(Nc2ccccc2)n1 | -26.2 | 16.5 | -0.8 | x | -18.6 | -0.1 | x
CC(C)N(C#N)c1nc(N2CCOCC2)nc(N2CCOCC2)n1 | 4.8 | 3.8 | -1.4 | 51.4* | -0.3 | -0.8 | 32.1
CCCCOC(=O)Nc1ccc(C(N)=O)cc1 | -1.2 | 18.0 | -0.3 | x | -6.0 | -1.0 | x
CCOc1ccc(CN(C)C(=O)CCN2C(=O)c3ccccc3C2=O)cc1OC | 5.9 | 7.4 | 0.3 | x | 7.2 | -0.3 | x
O=C(O)C1CC(=O)N(Cc2ccccc2)C1 (stereo not drawn) | -4.4 | -10.0 | -1.9 | 0.1 | 7.6 | -0.5 | x
O=S1(=O)CC(O)C(O)CS1 (stereo not drawn) | x | 11.0 | 0.0 | x | x | x | x
COc1ccc(S(=O)(=O)N2N=C(C)Oc3ccccc3C2=O)cc1 | -2.0 | -19.6 | -1.8 | 63.4* | 6.7 | -0.8 | 53.6*
CCOC(=O)N1CCC(N2Cc3cccc(C(=O)Nc4ccc(CC)cc4)c3C2=O)CC1 | -53.8 | 2.5 | -0.5 | 69.6* | 5.7 | 8.9 | 27.1
O=C(Nc1ccc(NC(=O)c2ccc(S(=O)(=O)c3ccccc3)cc2)cc1)c1ccccc1 | -18.3 | 2.2 | 0.8 | x | -5.3 | 0.3 | x
COc1cc(CCCN2CCNC[C@@H]2c2ccccc2)cc(OC)c1OC | -0.8 | -3.5 | -1.6 | 85.5* | 0.8 | 2.1 | 6.4
CCc1noc(C)c1C(=O)N(C)CC(=O)Nc1ccc(F)c(F)c1F | 1.9 | -3.4 | -0.5 | -5.7 | 4.9 | -0.5 | x
Cc1cccc(C)c1Nc1nnc(SCc2cc([N+](=O)[O-])cc3c2OCOC3)s1 | -15.0 | 13.5 | 1.9 | x | -10.7 | -4.8 | x
O=C(CCNC(=O)c1ccccc1Cl)NCCC1=CCCCC1 | 5.8 | -0.2 | 1.8 | 10.9 | -2.0 | -0.7 | x
Cc1cc(-c2ccccc2)n2nc(C)c(C#N)c2n1 | 8.9 | -24.6 | -1.5 | 13.6 | 8.5 | -2.6 | x
CC(=O)O[C@H]1C(=O)[C@]2(C)[C@H]([C@H](OC(=O)c3ccccc3)[C@]3(O)C[C@H](OC(=O)[C@H](O)[C@@H](NC(=O)c4ccccc4)c4ccccc4)C(C)=C1C3(C)C)[C@]1(OC(C)=O)CO[C@@H]1C[C@@H]2O | 14.7 | -13.4 | -2.0 | 54.1* | -6.9 | 1.8 | 57.0*
O=[N+]([O-])c1ccc(Nc2nc(N/N=C\c3ccc4c(c3)OCO4)nc(N3CCCCC3)n2)cc1 | 11.0 | 8.6 | -0.1 | 66.4* | 41.3 | 0.1 | 37.0
O=C(O)c1cc([N+](=O)[O-])ccc1N1CCCCC1 | -2.8 | -12.4 | 1.6 | x | 7.9 | -3.2 | x
CC(C)Sc1nnc(NC(=O)c2ccco2)s1 | 7.7 | 5.0 | 0.6 | 54.5* | -3.0 | -4.8 | 17.7
O=C(Nc1ccc(F)cc1)c1cccc2c1C(=O)N(CC1CCCO1)C2 (stereo not drawn) | 19.6 | -2.1 | 1.9 | 24.0 | 5.6 | -6.2 | x
CCN(CC)c1ccc(C=Nc2ccc(C)cc2C)c(O)c1 | 8.4 | 8.0 | -0.5 | 7.1 | 4.8 | -4.4 | x
Cc1ccc(S(=O)(=O)N2[C@H](CC(=O)c3ccc(F)cc3)OC[C@@H]2C)cc1 | x | 0.3 | x | x | x | x | x
CC(C)C[C@H]1CNC(=S)N1CC1CCCN1C[C@H](CC(C)C)N1C[C@H](CC(C)C)N(CC2CCCCCC2)C1=S (stereo partly drawn) | 12.7 | 0.2 | -4.2 | 62.3* | -21.7 | 3.9 | 55.3*
Cc1nc2c(ccc3nc(NC(=O)Cc4cccc5ccccc45)sc32)s1 | -16.0 | 14.4 | 1.1 | 51.0* | 5.6 | 0.5 | 57.9*
SMILES | CRFR2-BP antag | SKN-1 block | iPSC survival up | H9c2 TAG inh | Cardio protect | CRFBP-R2 agonist | H9c2 TAG conf
O=C(COC(=O)c1cc(=O)[nH]c(=O)[nH]1)Nc1cccc(Cl)c1 | 5.8 | 13.3 | -0.5 | -5.6 | -2.2 | -0.7 | x
COc1cccc(Nc2nnc(SCc3cc([N+](=O)[O-])cc4c3OCOC4)s2)c1 | -5.5 | -34.7 | -2.3 | 52.7* | -6.1 | -2.6 | 42.1*
CC1CCC(NC(=O)c2cc(S(=O)(=O)N3CCCCC3)ccc2N2CCOCC2)CC1 (stereo not drawn) | -10.3 | -1.9 | -0.5 | -14.8 | -0.2 | 0.1 | x
Cc1ccc(NC(=O)Cn2nnc(-c3ccccc3NC(=O)c3cccs3)n2)cc1 | 7.6 | 16.3 | -2.4 | 56.5* | -3.7 | 0.4 | 70.6*
Cc1ccc(S(=O)(=O)N2CCCCC2)cc1NC(=O)COC(=O)CN1C(=O)NC2(CC(C)CC(C)(C)C2)C1=O (stereo not drawn) | -9.0 | -1.2 | -0.5 | 10.9 | -6.0 | 0.0 | x
Oc1ccc(C[C@H]2CNC(=S)N2CC2CCCN2C[C@H](Cc2ccc(O)cc2)N2C[C@H](Cc3ccc(O)cc3)N(CC3CCCCCC3)C2=S)cc1 (stereo partly drawn) | -10.7 | 4.0 | 5.4 | 75.8* | -12.6 | 0.3 | 72.1*
CSC1=NC(C(Cl)(Cl)Cl)N=C(c2ccc(C)cc2)N1 (stereo not drawn) | 6.0 | 7.6 | -0.5 | 56.0* | -7.7 | -1.6 | 50.0*
COc1ccc2[nH]c3c(c2c1)CCN1C(=O)C(CC(=O)NC/C=C(\C)CCC=C(C)C)C[C@H](C(=O)N(C(C)C)C(C)C)[C@@]31C (stereo partly drawn) | 5.6 | 2.3 | -1.1 | 54.5* | -23.9 | -3.5 | 55.2*
Cc1ccc(-n2nc(C(=O)NCc3ccc(C)o3)c3c4ccccc4n(C)c3c2=O)cc1 | -8.5 | 4.9 | 0.8 | 52.8* | -0.7 | 0.0 | 21.4
CC(C)=CCC/C(C)=C/CNC(=O)C[C@H]1C[C@H](C(=O)N2CCCCC2)[C@@]2(CCc3ccccc3)c3[nH]c4cc(-c5ccco5)ccc4c3CCN2C1=O | 6.3 | 21.2 | -1.1 | 68.6* | -13.7 | 2.3 | 91.8*

Screening results from PubChem.
